From PubChem BioAssay
KDM5B inh = KDM5B demethylase inhibition; Q9UGL1; KDM5B demethylase, FDH-coupled NADH fluorescence (FDH is formaldehyde dehydrogenase); Potency, µM (highest dose often 57.7 µM), most hits filed as inhibitors; 220,000 compounds, 2.6% hits; AID 1347165; also: nearly all actives have a fitted effect of over 70% in size
Target sequence (Q9UGL1 whole entry, looked up): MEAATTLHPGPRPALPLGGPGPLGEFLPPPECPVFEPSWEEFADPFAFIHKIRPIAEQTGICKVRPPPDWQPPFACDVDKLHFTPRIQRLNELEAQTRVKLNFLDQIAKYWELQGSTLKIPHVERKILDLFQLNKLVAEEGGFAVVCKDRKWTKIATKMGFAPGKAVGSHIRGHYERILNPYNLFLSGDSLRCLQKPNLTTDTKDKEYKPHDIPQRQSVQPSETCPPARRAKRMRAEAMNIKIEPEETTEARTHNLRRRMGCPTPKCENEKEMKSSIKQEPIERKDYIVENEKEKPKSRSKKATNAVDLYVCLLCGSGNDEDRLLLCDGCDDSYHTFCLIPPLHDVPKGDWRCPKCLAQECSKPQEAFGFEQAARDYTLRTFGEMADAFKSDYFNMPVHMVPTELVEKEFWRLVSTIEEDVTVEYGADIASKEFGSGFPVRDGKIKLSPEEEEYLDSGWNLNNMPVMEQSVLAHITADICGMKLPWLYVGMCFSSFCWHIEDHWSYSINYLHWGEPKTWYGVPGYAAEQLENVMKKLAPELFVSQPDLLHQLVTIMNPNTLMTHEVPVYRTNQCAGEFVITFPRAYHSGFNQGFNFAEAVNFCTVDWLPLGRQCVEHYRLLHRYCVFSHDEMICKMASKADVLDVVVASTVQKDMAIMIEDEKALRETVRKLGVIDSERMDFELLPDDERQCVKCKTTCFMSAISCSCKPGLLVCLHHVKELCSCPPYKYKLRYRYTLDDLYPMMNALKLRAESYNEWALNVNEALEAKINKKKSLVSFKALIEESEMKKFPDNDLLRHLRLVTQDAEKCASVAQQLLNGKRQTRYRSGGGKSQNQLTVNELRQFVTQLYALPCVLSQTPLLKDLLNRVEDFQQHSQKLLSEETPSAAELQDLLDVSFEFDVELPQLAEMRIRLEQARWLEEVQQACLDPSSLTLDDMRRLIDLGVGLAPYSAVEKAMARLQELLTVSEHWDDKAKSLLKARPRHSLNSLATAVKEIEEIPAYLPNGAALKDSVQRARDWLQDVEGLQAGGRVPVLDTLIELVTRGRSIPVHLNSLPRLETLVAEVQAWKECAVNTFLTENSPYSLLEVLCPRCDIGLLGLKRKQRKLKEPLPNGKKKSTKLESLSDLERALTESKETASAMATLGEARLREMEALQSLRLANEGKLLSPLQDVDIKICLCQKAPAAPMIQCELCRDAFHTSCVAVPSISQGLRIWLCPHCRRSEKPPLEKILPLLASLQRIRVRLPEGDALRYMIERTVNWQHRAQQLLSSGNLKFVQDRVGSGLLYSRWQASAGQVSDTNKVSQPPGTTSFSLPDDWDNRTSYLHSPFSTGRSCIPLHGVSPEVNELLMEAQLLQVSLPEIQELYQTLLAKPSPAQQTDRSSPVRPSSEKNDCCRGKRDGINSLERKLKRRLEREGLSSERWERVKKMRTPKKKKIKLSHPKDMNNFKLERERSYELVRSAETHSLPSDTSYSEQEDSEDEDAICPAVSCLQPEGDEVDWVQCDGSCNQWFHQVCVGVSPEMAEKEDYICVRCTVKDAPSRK
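Inhibition is measured as reduced NADH fluorescence generation from FDH coupling to formaldehyde release. Truncated KDM5BΔAP at 200 nM final acts on H3K4me3 peptide (12.5 µM in substrate mix) in pH 7.5 HEPES buffer with Tween-20, 30 min, room temperature.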
IP6K1 inhibitor = blocks human inositol hexakisphosphate kinase 1; Q92551; IP6K1 kinase, ADP-Glo luminescence, 2 h; hits give low values; activity change, % (series mostly up to about 58 µM); 140,000 compounds, 0.81% hits; AID 1645851; in the data active = activity change below about -25%
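ADP-Glo luminescence measures ADP made by human IP6K1 during a 2 h RT reaction with ATP/IP6 (mix at 1.3 mM/130 uM); top library doses 57.5 and 19.1 uM final.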
SNCA viab count = counter-screen for SNCA expression inhibitors: cell viability; 150,000 compounds, 0.12% hits; AID 1671193; Potency, µM (top dose mostly 57.1 µM), usual class: cytotoxic; HEK-293-SNCA-luc viability, GF-AFC fluorescence, 24 h; also: nearly all actives have a fitted effect of over 30% in size
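Cytotoxicity counterscreen: after 24 h compound treatment of genome-edited SNCA-luciferase HEK-293 cells, live-cell protease substrate GF-AFC read by fluorescence after 30 min; activity scaled between DMSO (0%) and medium-only (-100%), curves Hill-fitted.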
SNCA expr inh = SNCA gene expression inhibition; HEK-293 SNCA-luciferase knock-in, luminescence, 24 h; Potency, µM (highest dose often 57.2 µM), usual class: inhibitors; 140,000 compounds, 0.17% hits; also: nearly all actives have a fitted effect of over 45% in size
Each line names hits and unclear results; the compound was inactive in the other large screens. Sampled rows, rich in hits. Any-hit rate of the full collection: about 2.8%. Unless noted, calls follow the shape of the dose curve; as a rule, active = well fitted curve in the direction sought with a large enough effect; inconclusive = small, poorly fitted or top-dose-only effect, or another doubt; inactive = no such curve, though single readings can be large; an effect the other way counts as inactive or inconclusive.

CCc1ccc(CNC(=O)c2cc3c(N4CCCC4)nc(C)cn3n2)cc1	KDM5B inh 25µM
Cn1ncc2c(C(=O)NCc3ccc(C(F)(F)F)cc3)cc(-c3ccc(F)cc3)nc21	none (no result: KDM5B inh, SNCA viab count, SNCA expr inh)
CN(C)C(=O)c1ccc2c(c1)N(C)C(CC(=O)NC(C)(CO)CO)CO2 (configuration not stated)	none
CCOc1ccccc1CN1CCc2nc(N3CCN(C)CC3)ncc2C1	KDM5B inh inconclusive
COc1cccc(-c2ccnc3nc(-c4cccs4)nn23)c1	KDM5B inh inconclusive
CN1CCNc2cc(-c3ccc(N4CCOCC4)cc3)ncc2C1	KDM5B inh 28.2µM
O=C(c1ccc(F)cc1)C1CCN(CCn2c(=O)nc3n(c2=O)CCCC3)CC1	none (no result: KDM5B inh, SNCA expr inh)
Cc1cc(C)c(CNC(=O)c2nc(-c3cccnc3)cc3c2ccn3C(C)C)c(=O)[nH]1	none
Cc1cc2c(-c3cccc(S(C)(=O)=O)c3)nc(-c3c(C)noc3C)cc2[nH]1	KDM5B inh 35.5µM
CCOCCCNC(=O)NCC1Cn2cccc2CN1Cc1ccccc1 (configuration not stated)	KDM5B inh 28.2µM
COc1ccc(-c2cc3c(=O)n(CCNC(=O)c4ccc5c(c4)OCO5)ccn3n2)cc1	KDM5B inh 6.3µM
CC(=O)Nc1ccc(CN2CCCC3(COc4ccccc4C(=O)N3)C2)cc1 (configuration not stated)	KDM5B inh inconclusive
COc1ccccc1N1CCCc2ncc(C(=O)NCCc3c[nH]c4ccccc34)cc21	KDM5B inh 28µM, SNCA viab count inconclusive, SNCA expr inh inconclusive
CN(Cc1cc(C2CC2)n[nH]1)c1nccc(-c2cccnc2)n1	KDM5B inh 22µM
CCc1ccc(CN2CCC(CNC(=O)c3ccc(C)nc3)C2)nc1 (configuration not stated)	KDM5B inh 15.8µM
Cc1ccc(C(=O)COC(=O)C2CC(=O)N(NC(=O)c3ccc(Cl)cc3Cl)C2)cc1 (configuration not stated)	none (no result: IP6K1 inhibitor, SNCA viab count, SNCA expr inh)
COc1ccc2[nH]c3c(c2c1)CCNC31CCN(C(=O)C2CCOCC2)CC1	KDM5B inh 22µM
O=C(CSc1nc2cc([N+](=O)[O-])ccc2o1)Nc1ccc(Cl)cc1	none (no result: IP6K1 inhibitor, SNCA viab count, SNCA expr inh)
COc1ccccc1-c1cc(-c2ccsc2)c2onc(C)c2n1	KDM5B inh 28µM
Cc1ccc(-c2ccc3nnc(CNC(=O)c4ccc(C)cc4C)n3n2)cc1	KDM5B inh 13µM
O=C(O)CCC(=O)N[C@H]1CO[C@H]2[C@@H]1OC[C@@H]2Nc1nccc(-c2cccc(F)c2)n1	KDM5B inh 31.6µM
CCCNC(=O)N1CC[C@@H](CC(=O)O)[C@@H](CC2=NCCc3ccc(OC)cc32)C1	KDM5B inh 40µM
Cc1nn(C)c2c1c(C(F)(F)F)cc(=O)n2CC(=O)NCc1ccc(OC(C)C)cc1	KDM5B inh inconclusive
CN1CCC(NC(=O)C2(C)CCCc3cnc(NCc4ccccc4)nc32)CC1 (configuration not stated)	KDM5B inh 22µM
O=C(COc1ccccc1)N1CCN2C(=O)N(Cc3ccccc3)C(=O)[C@H]2C1	SNCA expr inh inconclusive
CCN1CCN(C(=O)c2ccc3c(c2)N(Cc2cc(C)ccc2C)C(=O)c2ccccc2S3(=O)=O)CC1	none
O=C(Nc1ccc(F)c(Cl)c1)c1cc2n(n1)CC(c1ccc(Cl)cc1)OC2 (configuration not stated)	KDM5B inh 25µM
O=C(N[C@H]1CC[C@H](Nc2nccc(-c3cccnc3)n2)C1)c1ccc(O)cc1	KDM5B inh 20µM
COc1ccc(CC(=O)Nc2ccc3ncnc(N4CCCCC4)c3c2)c(Cl)c1	KDM5B inh 31.6µM
COc1ccc(-c2nc(-c3c(C)noc3C)cc3c2cc(C)n3C)cn1	KDM5B inh 35µM
COc1ccccc1-c1nc(C(=O)N2CCN(c3ncccn3)CC2)n2ccccc12	KDM5B inh inconclusive, SNCA expr inh inconclusive
COc1cc(CCC(=O)N2CCc3nn(Cc4ccccc4)c(=O)n3CC2)on1	none
CC(Cc1ccncc1)Nc1nccc(-c2cnn(-c3ccccc3)c2)n1 (configuration not stated)	KDM5B inh 31.6µM
CC(=O)NS(=O)(=O)c1ccc(NC(=O)C2c3ccccc3Oc3ccccc32)cc1	none (no result: IP6K1 inhibitor, SNCA viab count, SNCA expr inh)
Cc1ccccc1CCC1CCCN(CC(=O)N2CCOCC2)C1 (configuration not stated)	none
Cc1ncoc1C(=O)NCC1Cn2cccc2CN1Cc1ccccc1 (configuration not stated)	KDM5B inh 28.2µM
Cc1cccc(-c2cccc(CN3CCC(NC(=O)Nc4ccc(Cl)cc4)CC3)c2)c1	SNCA viab count inconclusive, SNCA expr inh 20µM (no result: KDM5B inh)
O=C(NCCc1csc(-c2ccncc2)n1)C1CNCCO1 (configuration not stated)	KDM5B inh 28µM
O=C(NCC1Cn2cccc2CN1Cc1ccccc1)c1ccccn1 (configuration not stated)	none (no result: KDM5B inh)
COc1ccccc1CN1CCNc2cnc(OCc3cccnc3)cc2C1	KDM5B inh inconclusive
COCCNc1nccc(C2(c3ccccc3Cl)CCNCC2)n1	KDM5B inh 22µM
COc1ccc(Br)cc1C1N2CC3(C(C)C)CN1CC(C(C)C)(C2)C3=O (configuration not stated)	none (no result: IP6K1 inhibitor, SNCA viab count, SNCA expr inh)
COc1ccc(CN(C)Cc2ccccc2C(F)(F)F)cc1	none
CCc1noc(-c2ccn3c(CNC(=O)c4ccncc4)nnc3c2)n1	KDM5B inh 25µM, SNCA expr inh inconclusive
Cc1ccc(/C=C(/C#N)c2nc3ccccc3[nH]2)cc1	none (no result: IP6K1 inhibitor, SNCA viab count, SNCA expr inh)
CCOc1nccn2c(-c3ccc(CN4CCNC(=O)C4)cc3)cnc12	KDM5B inh 35µM
CN1CCN(c2ncc3nc(-c4cccs4)c(=O)n(Cc4cccs4)c3n2)CC1	SNCA viab count inconclusive (no result: KDM5B inh, IP6K1 inhibitor)
O=C(Nc1ccc(Cl)cc1Cl)c1ccc2cncn2c1	KDM5B inh 28.2µM
Cc1ccsc1-c1nc(-c2nnn3c2COC(c2ccc(Cl)cc2)C3)no1 (configuration not stated)	none
CCc1noc(-c2ccn3c(CNC(=O)c4cccc(OC)c4)nnc3c2)n1	KDM5B inh 28µM
Cc1nc(-c2cccc(F)c2)sc1CCNC(=O)C(=O)Nc1ccc2c(c1)OCCO2	SNCA viab count inconclusive
Cc1cccc(C(=O)NCN2CCN(c3ccccc3C#N)CC2)c1	none (no result: KDM5B inh, IP6K1 inhibitor)
CN1CCC(NC(=O)C2(C)CN(Cc3ccccc3)Cc3ccc(Nc4ccccc4)nc32)CC1 (configuration not stated)	KDM5B inh inconclusive
Cn1nc(C2CCNC2)c2c(C(=O)NCc3ccc(F)cc3)cc(C3CC3)nc21 (configuration not stated)	KDM5B inh 79.4µM
CC(=O)Nc1ccc(CN2CCC[C@H]2c2nc(-c3ccc(N4CCC(C(N)=O)CC4)nc3)no2)cc1	KDM5B inh inconclusive
CCOc1ccc(NC(=O)Nc2nnc(N3CCCCC3)s2)cc1	none (no result: IP6K1 inhibitor, SNCA viab count, SNCA expr inh)
CCCCn1c(=O)n(CC(O)COc2ccc(C(C)(C)C)cc2)c(=O)c2c1ncn2CCOC (configuration not stated)	none (no result: IP6K1 inhibitor, SNCA viab count, SNCA expr inh)
O=C(NC1CC1)c1cc2c(=O)[nH]c(-c3ccccc3)cn2n1	KDM5B inh 28.2µM, SNCA expr inh inconclusive
CCOC(=O)N1CCN(Cc2nc3cc(NC(=O)c4ccccc4OC)ccc3n2C(C)C)CC1	KDM5B inh inconclusive, IP6K1 inhibitor -57.2
